Assay outcomes deposited in PubChem BioAssay by The Scripps Research Institute Molecular Screening Center.
DAX1 inh-1 – NR0B1 (DAX1) inhibition; 340,000 compounds, 0.99% hits; AID 504766; HEK293 Gal4-DAX1 luciferase reporter, luminescence; inhibition, % at 6.75 µM; P51843;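 active means inhibition above the mean over all tested compounds plus 3 SD, cut at about 4.2% in these data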;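 further: inhibition shows as a rise in luminescence from relieved DAX1 repression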
Target sequence (P51843 207-470 limits assumed): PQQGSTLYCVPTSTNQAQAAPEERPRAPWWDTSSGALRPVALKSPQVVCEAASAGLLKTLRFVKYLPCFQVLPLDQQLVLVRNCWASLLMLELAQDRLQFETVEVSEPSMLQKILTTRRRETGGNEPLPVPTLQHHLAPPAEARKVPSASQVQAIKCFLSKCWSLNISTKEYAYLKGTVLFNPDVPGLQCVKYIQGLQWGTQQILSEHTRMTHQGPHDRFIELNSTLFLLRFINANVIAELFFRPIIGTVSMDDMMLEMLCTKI
hgDAF-12 ag – hgDAF-12 agonism, primary luciferase screen | HEK293 GAL4-hgDAF12 UAS-luciferase reporter, agonist luminescence; normalized to butyrate control | activation, % at 6.8 µM | 370,000 compounds, 1.8% hits;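 active means activation above a cutoff set at the mean of all screened compounds plus 3 SD, cut at about 10% in these data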
DAX1 inh-2 – blocks DAX1 repression of SF-1 activated StAR promoter; 370,000 compounds, 1.1% hits; HEK293T StAR-luciferase reporter, SF-1/DAX-1 repression relief; inhibition, % at 6.8 µM;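 active means inhibition above the mean over all tested compounds plus 3 SD, cut at about 3.6% in these data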;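 further: higher inhibition means more luminescence from relief of DAX-1 repression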
ssDAF-12 act – activators of S. stercoralis DAF-12 nuclear receptor. HEK293 ssDAF-12/GRIP1 lit1-tk-luc reporter, luminescence; % of 3 µM dafachronic acid response. activation, % at 6.8 µM. 370,000 compounds, 1% hits;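 active means activation above the mean over all tested compounds plus 3 SD, cut at about 0.9% in these data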
hcDAF12 agonist – activates DAF-12 receptor from parasite H. contortus; activation, % at 6.8 µM; 370,000 compounds, 1.4% hits; HEK293 hcDAF-12 lit1-tk-luc reporter, luminescence; 0% DMSO, 100% Δ7-dafachronic acid; AID 652067;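 active means activation above the mean of all tested compounds plus 3 SD, cut at about 5.5% in these data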
Of the large screens only hits and unclear results are named; the others gave an inactive call. Rows were chosen to be rich in hits. Some 4.1% of all compounds tested hit in one or more screens of this group.

COc1ccc(-c2cc3nc[nH]c(=O)c3s2)cc1	hgDAF-12 ag 11
O=C(N/N=C\c1cn[nH]c1-c1ccccc1)c1cccnc1	none
O=C1c2ccccc2C(c2nnnn2-c2ccc3c(c2)OCCO3)N1CCc1ccc(O)cc1 (configuration not stated)	none (no result: DAX1 inh-1)
COc1ccc(C2=Nn3c(nnc3-c3ccccc3Cl)SC2)cc1OC1CCOC1 (configuration not stated)	none
COC(=O)c1c[nH]n2c(=O)cc(C)nc12	none
O=c1[nH]c2ccccc2n1C1CCCCC1	DAX1 inh-1 6.1
CCOC(=O)c1[nH]c2c(c1C)C(=O)CC(c1ccc(F)cc1)C2 (configuration not stated)	ssDAF-12 act 1.2
O=C(OC12CCCN(C1)/C(=C/c1ccc(Cl)cc1)C2)c1ccccc1 (configuration not stated)	none (no result: DAX1 inh-1)
COc1ccc2[nH]cc(C(C)c3ccccc3O)c2c1 (configuration not stated)	none (no result: DAX1 inh-1)
CCCC(=O)Oc1ccc(-c2nccc(C(OC)OC)n2)cc1	DAX1 inh-1 4.3
O=C1C(C=NCc2cccnc2)=C(O)c2ccccc21	hgDAF-12 ag 12
COc1ccc(-n2cc(CNCCCn3ccnc3)c(-c3cccc(F)c3)n2)cc1	DAX1 inh-1 5.4
COc1ccc(CN2C[C@@]3(O)CC[C@@H](O)[C@@H](OC)[C@@H]3[C@@]2(C)[C@H](O)CC=C(C)C)cc1	none (no result: DAX1 inh-1)
CC(=O)c1ccccc1NC(=O)Cn1c(=O)cnc2ccccc21	hcDAF12 agonist 6.1
CCc1ccc(C2c3[nH]c4ccccc4c3CCN2C(=O)c2ccc(=O)n(C)n2)cc1 (configuration not stated)	none
CN(C)CC(O)c1ccc(C=Cc2ccc(Cl)cc2)cc1 (configuration not stated)	DAX1 inh-1 6.4, hgDAF-12 ag 12
CCOc1cc(S(=O)(=O)NCC2OCCc3ccccc32)c(OCC)cc1-n1cnnn1 (configuration not stated)	DAX1 inh-1 4.6
NC(=S)Nc1nc2ccccc2[nH]c1=O	hcDAF12 agonist 5.8 (no result: DAX1 inh-1)
Cc1cccc2nc(CSc3nnc4ccccn34)cn12	hgDAF-12 ag 12, hcDAF12 agonist 5.8
Cc1cc(C)cc(N(CC(=O)Nc2ccc(-c3nc4ccc(C)cc4s3)cc2)S(C)(=O)=O)c1	none
Cc1cc(=O)[nH]c(SCC(=O)NCCC2=CCCCC2)n1	DAX1 inh-1 4.9
Cc1cccc(C)c1OCC(=O)Nc1cccc(C(=O)O)c1	DAX1 inh-2 3.8
COc1cc2ccccc2cc1C(=O)Nc1ccc(Cc2ccncc2)cc1	none
COc1cccc(N2CCN(C(=O)COc3cc(=O)n(C)c4ccccc34)CC2)c1	none (no result: DAX1 inh-1)
CCCCCn1nnc2c(=O)oc3ccccc3c21	ssDAF-12 act 1.1
O=C1NC(c2ccccc2Cl)Nc2ccccc21 (configuration not stated)	none
COc1cccc(N2CCN(CC(=O)NCc3ccc(Cl)cc3)CC2)c1	none (no result: DAX1 inh-1)
C/C(=N\NC(=O)CCn1nnc2ccccc21)c1ccco1	DAX1 inh-1 4.7
O=C(Cn1nnc(-c2ccccc2)n1)Nc1ccc2c(c1)OCO2	none
C=CC[C@@H]1NN2C(=O)[C@@H](CCCC)[C@@H]3c4cc5ccccc5cc4C=NN3[C@@H]2c2cc3ccccc3cc21	none (no result: DAX1 inh-1)
O=[N+]([O-])c1cccc(/C=C/c2ccc3cccc(O)c3n2)c1	none
Cc1cc(=S)c2ccccc2[nH]1	ssDAF-12 act 1.3
COc1ccc(C(=O)OCCc2sc[n+](CC(=O)c3ccccc3)c2C)cc1	DAX1 inh-1 4.5
Cc1ccc(NC(=O)CCCc2ccccc2)nc1	DAX1 inh-2 3.8
CC(=O)Oc1ccc(/C=C2/Oc3ccccc3C2=O)cc1	DAX1 inh-1 5.3
CC(=O)Nc1ccccc1P(=O)(c1ccccc1)c1ccccc1OC(C)=O (configuration not stated)	DAX1 inh-1 4.5
Clc1ccc(CN2CCN(c3ncc(Cc4ccccc4)cn3)CC2)c(Cl)c1	none (no result: DAX1 inh-1)
Nc1cc2c(cc1Br)[nH]c(=O)c1ccccc12	none
COc1ccccc1CNC(=O)NC1CCN(CC(=O)Nc2ccc3c(c2)OCCO3)CC1	none (no result: DAX1 inh-1)
COC(=O)[C@]12C[C@H](CC(=O)NCc3cccs3)C(=O)N(Cc3ccc(Cl)cc3Cl)C1=C[C@H](COCc1ccccc1)O[C@@H]2C	none (no result: DAX1 inh-1)
CCn1c(=O)c(C(=O)NCc2ccc(F)cc2)c(O)c2ccccc21	DAX1 inh-1 4.7
